Measured values as given in PubChem BioAssay.
Unmarked numbers belong to inactive results. A call without a number means that no potency is given here. For part of these data: Potency and affinity values are given separately. Calls of active or inactive are those of the source. Unless noted, no rule for the calls is given here.

Legend:
[1] = antimalarial activity against Dd2 strain (AID 2302;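 active = growth inhibition above 50% at the single 2 µM test dose, taken to imply half-maximal potency below 2 µM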); conditions: P. falciparum Dd2 in RBCs, LDH growth readout, 72 h; at 2 µM; hits give high values
[2] = HepG2 cytotoxicity, primary screen, cytotoxicity control for P. falciparum antimalarial project, cell-based, ATP luminescence (AID 2303;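 active = inhibition above 50%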); conditions: HepG2 viability, 24-48 h, at 10 µM, hits give high values
[3] = molecular target: L-lactate dehydrogenase (Plasmodium falciparum (isolate CDC / Honduras)) (UniProt Q27743); assay: PfLDH activity inhibition – cell lysate, 3D7 strain, counter-screen for P. falciparum growth inhibition project (AID 2304); conditions: P. falciparum 3D7 crude extract, LDH APAD/NBT absorbance; at 2 µM; hits give high values
Chain of L-lactate dehydrogenase (Plasmodium falciparum (isolate CDC / Honduras)) (Q27743 whole entry, looked up): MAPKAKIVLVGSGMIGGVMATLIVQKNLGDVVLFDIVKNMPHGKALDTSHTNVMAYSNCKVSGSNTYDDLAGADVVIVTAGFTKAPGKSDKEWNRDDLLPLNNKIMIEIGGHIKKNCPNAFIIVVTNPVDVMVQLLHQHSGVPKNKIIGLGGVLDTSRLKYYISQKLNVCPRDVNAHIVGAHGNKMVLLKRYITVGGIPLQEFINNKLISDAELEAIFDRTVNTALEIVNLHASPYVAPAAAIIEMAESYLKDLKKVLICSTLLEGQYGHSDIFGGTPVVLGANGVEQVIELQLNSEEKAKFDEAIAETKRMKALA

[4] = inhibition of 3D7 malaria parasite growth – strain 3D7 (AID 2306); conditions: P. falciparum 3D7 erythrocytic growth, LDH absorbance, 72 h; at 2 µM; hits give high values
[5] = molecular target: Calcium-dependent protein kinase 1 (Plasmodium falciparum (isolate 3D7)) (UniProt P62344); assay: PfCDPK1 kinase inhibitors, biochemical, TCAMS library (AID 1159585; cut-off not given, nearly all actives have IC50 up to about 0.98 µM;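 also: inhibitors leave more ATP so luminescence rises with inhibition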); conditions: recombinant PfCDPK1, Kinase-Glo ATP depletion luminescence
Chain of Calcium-dependent protein kinase 1 (Plasmodium falciparum (isolate 3D7)) (P62344 whole entry, looked up): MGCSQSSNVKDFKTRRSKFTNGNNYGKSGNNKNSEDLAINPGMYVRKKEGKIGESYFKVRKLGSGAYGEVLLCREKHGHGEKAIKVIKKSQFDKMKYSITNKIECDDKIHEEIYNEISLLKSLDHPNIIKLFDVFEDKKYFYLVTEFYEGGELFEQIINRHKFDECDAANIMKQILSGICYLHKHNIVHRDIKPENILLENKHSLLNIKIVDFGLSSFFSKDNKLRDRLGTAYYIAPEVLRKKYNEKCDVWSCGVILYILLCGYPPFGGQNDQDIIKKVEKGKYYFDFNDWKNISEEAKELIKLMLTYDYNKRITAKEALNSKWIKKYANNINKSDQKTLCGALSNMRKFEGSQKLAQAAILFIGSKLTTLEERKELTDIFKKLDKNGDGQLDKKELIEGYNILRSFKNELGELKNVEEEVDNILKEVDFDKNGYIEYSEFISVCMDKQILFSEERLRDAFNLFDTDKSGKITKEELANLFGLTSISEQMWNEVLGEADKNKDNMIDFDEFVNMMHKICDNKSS

[6] = molecular target: Plasmodium falciparum protein kinase 6 (PK6, PF3D7_1337100) (UniProt Q8IDW1); assay: PfPK6 kinase inhibitors, biochemical, TCAMS library (AID 1159586); conditions: recombinant PfPK6, Kinase-Glo ATP depletion luminescence
Chain of Plasmodium falciparum protein kinase 6 (PK6, PF3D7_1337100) (Q8IDW1 1-305): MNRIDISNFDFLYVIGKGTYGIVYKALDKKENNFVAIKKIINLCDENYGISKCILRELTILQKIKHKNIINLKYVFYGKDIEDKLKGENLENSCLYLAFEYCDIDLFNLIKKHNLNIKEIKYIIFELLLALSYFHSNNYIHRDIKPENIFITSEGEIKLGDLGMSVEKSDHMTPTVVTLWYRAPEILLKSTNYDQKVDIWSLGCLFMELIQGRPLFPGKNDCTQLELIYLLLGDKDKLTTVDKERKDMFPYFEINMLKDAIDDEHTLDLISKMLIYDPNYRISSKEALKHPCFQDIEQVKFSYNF

[7] = molecular target: Protein kinase 7 (PK7), Plasmodium falciparum 3D7 (PF3D7_0213400) (UniProt Q7YTF7); assay: inhibition of Plasmodium PK7 catalytic activity – biochemical, TCAMS antimalarial set, Kinase-Glo luminescence (AID 1159587); conditions: recombinant PfPK7, Kinase-Glo ATP depletion luminescence
Chain of Protein kinase 7 (PK7), Plasmodium falciparum 3D7 (PF3D7_0213400) (Q7YTF7 1-343): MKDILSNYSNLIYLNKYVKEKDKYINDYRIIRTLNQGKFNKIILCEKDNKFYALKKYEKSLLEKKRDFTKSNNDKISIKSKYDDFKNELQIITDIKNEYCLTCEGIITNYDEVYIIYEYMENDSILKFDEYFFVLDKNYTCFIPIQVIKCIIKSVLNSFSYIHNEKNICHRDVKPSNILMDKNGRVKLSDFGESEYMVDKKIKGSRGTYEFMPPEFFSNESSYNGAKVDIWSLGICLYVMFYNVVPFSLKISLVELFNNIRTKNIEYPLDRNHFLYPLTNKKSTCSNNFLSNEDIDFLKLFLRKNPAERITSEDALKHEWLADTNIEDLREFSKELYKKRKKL

[8] = molecular target: Calcium-dependent protein kinase 4 (Plasmodium falciparum (isolate 3D7)) (UniProt Q8IBS5); assay: PfCDPK4 kinase inhibitors, biochemical, TCAMS library (AID 1159588; cut-off not given, nearly all actives have IC50 up to about 0.91 µM); conditions: recombinant PfCDPK4, Kinase-Glo ATP depletion luminescence
Chain of Calcium-dependent protein kinase 4 (Plasmodium falciparum (isolate 3D7)) (Q8IBS5 whole entry, looked up): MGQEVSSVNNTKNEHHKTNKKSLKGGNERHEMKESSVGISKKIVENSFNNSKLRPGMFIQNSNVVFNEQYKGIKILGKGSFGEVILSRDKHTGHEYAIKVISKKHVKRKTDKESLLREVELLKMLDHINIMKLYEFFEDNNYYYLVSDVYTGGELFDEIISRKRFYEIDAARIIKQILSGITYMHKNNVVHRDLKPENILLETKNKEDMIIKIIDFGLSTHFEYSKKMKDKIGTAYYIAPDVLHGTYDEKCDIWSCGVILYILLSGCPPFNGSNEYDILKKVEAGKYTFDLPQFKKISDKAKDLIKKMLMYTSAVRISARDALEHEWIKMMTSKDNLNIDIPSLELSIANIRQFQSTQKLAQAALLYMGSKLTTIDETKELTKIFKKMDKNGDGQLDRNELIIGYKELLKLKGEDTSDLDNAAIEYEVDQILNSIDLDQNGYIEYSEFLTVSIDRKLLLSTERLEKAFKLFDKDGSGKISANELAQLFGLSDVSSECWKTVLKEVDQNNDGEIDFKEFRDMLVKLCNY

SMILES: Cc1cc(N[C@@H](CC(C)C)C(=O)NCCc2ccccc2)nc(NCCc2ccc(F)cc2)n1
- growth inhibition [1]: 53% (active)
- inhibition [2]: 12%
- inhibition [3]: -1%
- growth inhibition [4]: 98% (active)
- outcome [5]: inactive
- outcome [6]: inactive
- outcome [7]: inactive
- outcome [8]: inactive

SMILES: FC(F)(F)c1ccc2nc(-c3ccc(-c4cccc(CNCCN5CCNCC5)c4)cc3)[nH]c2c1
- growth inhibition [1]: 2%
- inhibition [2]: 13%
- inhibition [3]: -1%
- growth inhibition [4]: 92% (active)
- outcome [5]: inactive
- outcome [6]: inactive
- outcome [7]: inactive
- outcome [8]: inactive

SMILES: O=C(Nc1ccc(-c2ccccc2)cc1)Nc1cccc(Cn2nc(Cl)c(N3CCNCC3)cc2=O)c1
- growth inhibition [1]: 79% (active)
- inhibition [2]: 15%
- inhibition [3]: -2%
- growth inhibition [4]: 102% (active)
- outcome [5]: inactive
- outcome [6]: inactive
- outcome [7]: inactive
- outcome [8]: inactive
